Source: PubChem BioAssay
ALR inh – human ALR oxidase inhibition via reduced H2O2; P55789; purified ALR, DTT oxidation, H2O2 HRP-luminol luminescence; inhibition, % (no concentration beside the values); 290,000 compounds, 3.8% hits;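 active means mean replicate inhibition above about 79%, with every replicate also reaching it, limit read from the data; inconclusive means only one of the two criteria met; inactive means mean below limit and not every replicate reaching it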
Target sequence (P55789 whole entry, looked up): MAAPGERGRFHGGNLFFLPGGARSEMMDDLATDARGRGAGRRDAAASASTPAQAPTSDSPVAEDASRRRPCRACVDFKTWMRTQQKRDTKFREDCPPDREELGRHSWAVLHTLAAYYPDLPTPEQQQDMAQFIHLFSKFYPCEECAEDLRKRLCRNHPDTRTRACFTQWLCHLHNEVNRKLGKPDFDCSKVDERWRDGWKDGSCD
AI-2 QS mod – modulators of Vibrio harveyi AI-2 quorum sensing system; Vibrio harveyi JMH597 AI-2 luminescence/OD600 ratio, 9 h; hits give low values; strain lacks LuxN and CqsS sensors; 0 = neutral-control median; activity change, % at 7.5 µM; 300,000 compounds, 0.4% hits; AID 2094; in the data active means activity change below about -75%, passing the limit was not always enough; inconclusive means no clear call, values can overlap the other calls;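 further: luminescence divided by OD600 gain over 9 h not by final OD600 alone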
SUMO Mot1 rescue – SUMOylation pathway inhibition by Mot1-301 growth rescue. 320,000 compounds, 1% hits. S. cerevisiae Mot1-301 growth rescue, ATP luminescence, 38.5C; percent above DMSO median, 100 means doubled. growth rescue, % at 18.8 µM;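 active means every valid replicate shows activation above 250% relative to neutral control wells; inactive means the rest, any valid replicate at or below 250%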;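 further: OY570 slx delta 5 strain wells were the positive control but not used for scaling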
HIF act – HIF pathway transcriptional activation; activation, % at 7.5 µM (by protocol); 300,000 compounds, 0.32% hits; U2OS HRE-luciferase reporter, luminescence; normalized: DMSO 0%, desferrioxamine 100%; AID 1910;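 active means mean activation of at least 10% of the iron chelator positive control signal, with at least half of replicates also reaching 10%; inconclusive means mean and replicate majority disagree about reaching 10%; inactive means mean and most replicates under 10%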
JMH597 growth rt – retest: blocks Vibrio harveyi JMH597 growth; 750 compounds, 1% hits; shares compounds with AI-2 QS mod; growth inhibition, % at 7.5 µM; OD600 absorbance, 9 h; lacks LuxN and CqsS sensors; AID 2726;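 active means every replicate shows growth inhibition above 50%; inconclusive means at least half, but not all, replicates pass that cutoff; inactive means fewer than half of replicates pass it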
BB721 lum counter – retest counter-screen: lowers luminescence of constitutive-QS Vibrio harveyi BB721; 750 compounds, 95% hits; inhibition, % at 7.5 µM; 9 h; shares compounds with AI-2 QS mod;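 active means inhibition above about 80% in every replicate, not just on average, limit read from the data; inconclusive means at least half of replicates past the limit, but not all; inactive means fewer than half of replicates past the limit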
BB721 growth rt – retest: blocks Vibrio harveyi BB721 growth. OD600 absorbance, 9 h. growth inhibition, % at 7.5 µM. shares compounds with AI-2 QS mod. 750 compounds, 3% hits. AID 2728;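 active means every replicate shows growth inhibition above 50%; inconclusive means at least half but not all replicates above 50% inhibition; inactive means under half of replicates above 50% inhibition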
JMH597 AI-2 mod – Vibrio harveyi AI-2 signaling luminescence modulation – JMH597 strain, confirmation; shares compounds with AI-2 QS mod; 750 compounds, 97% hits; Vibrio harveyi JMH597 AI-2 quorum sensing luminescence, 9 h; luxN and CqsS knockout, AI-2 only; inhibition, % at 7.5 µM;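 active means every replicate shows more than 75% inhibition of signal versus neutral control wells; inconclusive means half to three quarters of replicates exceed 75% inhibition; inactive means fewer than half of replicates exceed 75% inhibition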
Active calls of the source: *; ? = inconclusive; · = no result shown. This is a sample that favours compounds with a hit; in the whole collection about 4.8% have one here.

SMILES	ALR inh	AI-2 QS mod	SUMO Mot1 rescue	HIF act	JMH597 growth rt	BB721 lum counter	BB721 growth rt	JMH597 AI-2 mod
Cc1ccc(OCCC(=O)OCC(=O)N2CC(=O)Nc3ccccc32)cc1	-10	·	-15	·	·	·	·	·
Cc1cccc(NCc2nc(-c3ccccc3)no2)c1	91*	?	5	1	12	96*	-11	98*
CSc1ccccc1OCc1cc(C(=O)N[C@H]2CCCCNC2=O)no1	2	28	14	3	·	·	·	·
O=C(Cn1cnc2ccccc2c1=O)Nc1ccc2c(c1)CCC2	-3	-83*	-6	0	7	99*	-6	99*
O=C(O)c1ccc(N/N=C/C=C/c2ccccc2)cc1	92*	-84*	-2	0	16	98*	63*	98*
Cn1nc(C(C)(C)C)cc1C(=O)NCc1ccc2c(c1)OCO2	-2	14	-7	1	·	·	·	·
O=C(CSc1nc(C(F)(F)F)cc(=O)[nH]1)N1CCCCCC1	-2	39	-12	0	·	·	·	·
CCC(C)N(C(=O)c1csnn1)C(C(=O)NC1CCCC1)c1c(F)cccc1Cl (configuration not stated)	1	6	1	0	·	·	·	·
Cc1cccc(-c2noc(CNC(=O)c3ccco3)n2)c1	-3	-94*	92	0	8	99*	29	99*
O=C(Cc1ccc(Cl)cc1)N/N=C/c1cccs1	-4	?	18	0	25	89*	18	90*
O=C(CNC(=O)c1ccccc1F)NCCN1C(=O)S/C(=C\c2ccc3c(c2)OCO3)C1=O	·	·	3	·	·	·	·	·
O=C(NCC(=O)N1CCCCCCC1)c1ccco1	·	·	-1	·	·	·	·	·
Cc1ccnc(SCC(=O)c2cc3ccccc3o2)n1	·	40	17	1	·	·	·	·
O=C(NCc1ccco1)c1cccs1	·	23	18	0	·	·	·	·
CC(OC(=O)c1ccccc1NCCO)C(=O)NC1CCCCC1C (configuration not stated)	·	14	105	-1	·	·	·	·
CC1Cc2cc(S(=O)(=O)N3CCC(C(=O)NCc4ccco4)CC3)ccc2N1C(=O)C1CCC1 (configuration not stated)	-8	13	1	0	·	·	·	·
Cc1c(C(=O)OCC(=O)N(C)CC(=O)Nc2ccc(F)cc2)oc2ccccc12	5	·	-10	·	·	·	·	·
N/C(=N\OC(=O)COc1ccccc1)c1cccnc1	-6	-88*	40	1	25	95*	19	97*
Cc1ccccc1CSc1nnnn1-c1ccc(C(N)=O)cc1	0	11	212	-1	·	·	·	·
O=C(CCSc1nc2cc(Cl)ccc2o1)N1CCOCC1	99*	13	8	-1	·	·	·	·
O=C(Oc1ccc2c(=O)c(Oc3ccc4ccccc4c3)coc2c1)c1cccnc1	-13	-89*	-2	0	19	97*	?	97*
CN1CCN(C(=O)/C=C\c2ccc(Cl)cc2)CC1	1	16	10	0	·	·	·	·
O=C(Nc1ccc(F)cc1F)c1ccc2ncsc2c1	·	21	335*	4	·	·	·	·
Cc1cccc(NC(=O)C2CC(=O)NC(Nc3nc4ccccc4s3)=N2)c1 (configuration not stated)	-3	20	-8	99*	·	·	·	·
CCN(CC(=O)Nc1cc(Cl)ccc1C)C(=O)CCS(=O)(=O)c1ccc(C)cc1	2	17	4	0	·	·	·	·
CC(C)(O)c1[nH]c2cc(F)ccc2c1C(C)(C)O	-2	22	-16	-1	·	·	·	·
CCN(CC)S(=O)(=O)c1ccc(NC(=O)Cn2cnc3ccccc3c2=O)cc1	-26	-94*	-14	-1	23	99*	13	99*
COc1ccc(C(CC(=O)c2ccc(O)cc2)S(=O)(=O)c2ccc(C)cc2)cc1 (configuration not stated)	-47	-91*	-12	3	3	96*	-13	97*
